Only some compounds are listed: those with a hit (about 2.1% of all), similar ones and a draw of the others.
Myeloid diff 2 – promotes myeloid progenitor differentiation | ER-HoxA9 myeloid progenitors, lysozyme-GFP differentiation, flow cytometry | calls only at 10 µM | 360,000 compounds, 1% hits | AID 624256;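 active = normalized GFP-positive differentiation at or above the plate's own cutoff, the solvent-only control mean plus 3 SD; inconclusive = no clear call, values can overlap the other calls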;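 note: cells exposed to compound for four days before flow analysis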
HNF4A DNA FP – change in binding of human HNF4 alpha to DNA; P41235; HNF4a-FITC DNA binding, fluorescence polarization, 1 h; activity change, % at 10 µM; 360,000 compounds, 0.3% hits; AID 1224865; in the data active = activity change above about 30%, passing the limit was not always enough
TPT1 inhibitor – blocks Candida albicans tRNA 2'-phosphotransferase; AID 1962; recombinant caTPT1, FP RNA substrate dephosphorylation; 300,000 compounds, 0.81% hits; inhibition, % at 5 µM;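 active = inhibition above the mean of all tested compounds plus 3 SD, set per screening campaign, cut at about 24% in these data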
Rpn11 inh – Rpn11 (human) deubiquitinase inhibition; O00487; human 26S proteasome, Ub4-pepOG fluorescence polarization; 20S core pre-blocked with epoxomicin; inhibition, % at 20 µM; 360,000 compounds, 0.59% hits;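 active = inhibition at 20 µM, scaled to each plate's controls, above about 33%, limit read from the data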
Target sequence (O00487 whole entry, looked up): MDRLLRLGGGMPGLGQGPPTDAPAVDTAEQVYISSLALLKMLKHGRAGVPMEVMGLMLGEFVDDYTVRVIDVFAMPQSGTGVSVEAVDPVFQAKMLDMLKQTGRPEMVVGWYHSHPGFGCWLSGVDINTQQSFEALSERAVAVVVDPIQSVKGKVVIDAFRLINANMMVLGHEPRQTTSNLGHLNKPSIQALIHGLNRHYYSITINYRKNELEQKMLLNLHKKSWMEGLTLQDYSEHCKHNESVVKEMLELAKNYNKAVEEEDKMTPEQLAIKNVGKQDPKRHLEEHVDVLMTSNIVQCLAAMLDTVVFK
TPT1 inh confirm – TPT1 (C. albicans) inhibition, confirmation | shares compounds with TPT1 inhibitor | recombinant caTPT1, fluorescence polarization, RNase T1 coupled | inhibition, % at 5 µM | 2,400 compounds, 74% hits;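 active = inhibition above the primary screen limit, the mean inhibition of all tested compounds plus 3 SD, cut at about 25% in these data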
RNase T1 counter – counter-screen for TPT1 inhibitors: inhibitors of Aspergillus oryzae RNase T1. shares compounds with TPT1 inhibitor. RNase T1 cleavage, fluorescence polarization, 1536-well. inhibition, % at 5 µM. 2,400 compounds, 83% hits. AID 2153;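 active = inhibition above the solvent-only control well mean plus 3 SD, limit set per screening run, cut at about 23% in these data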;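 note: inhibitors block cleavage so intact labeled substrate keeps polarization high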
Target sequence (P00651 whole entry, looked up): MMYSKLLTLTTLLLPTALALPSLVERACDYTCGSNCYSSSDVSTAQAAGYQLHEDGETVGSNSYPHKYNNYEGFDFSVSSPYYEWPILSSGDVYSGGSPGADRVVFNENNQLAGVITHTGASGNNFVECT
Large screens that a line does not name were inactive (follow-up assays come after a bar, where shown).

CN(C)CCN1C(=O)C(O)=C(C(=O)c2cc3ccccc3o2)C1c1ccc(N(C)C)cc1 (configuration not stated)	TPT1 inhibitor 31.6 | TPT1 inh confirm inactive | RNase T1 counter 34.8
O=C1/C(=C\c2ccc(O)cc2)SC(=S)N1/N=C/c1ccc(O)cc1	HNF4A DNA FP 106.1, TPT1 inhibitor 64.7 (not shown: Rpn11 inh) | TPT1 inh confirm 62.0 | RNase T1 counter 68.0
Cc1c(Cc2ccccc2)sc(/N=C/c2c(O)ccc3ccccc23)c1C(N)=O	HNF4A DNA FP 38.3, TPT1 inhibitor 94.0 (not shown: Rpn11 inh) | TPT1 inh confirm 47.6 | RNase T1 counter 57.1
Cc1sc2nc(CSC(C)C(=O)Nc3ccc(C(N)=O)cc3)[nH]c(=O)c2c1C (configuration not stated)	none
COc1ccc(N=C2S/C(=C\c3ccc(N4CCOCC4)o3)C(=O)N2CCc2c[nH]c3ccccc23)cc1	Myeloid diff 2 inconclusive, TPT1 inhibitor 130.9 (not shown: Rpn11 inh) | TPT1 inh confirm 141.0 | RNase T1 counter 136.1
O=C1C=C(c2ccc(F)cc2OCc2ccccc2)C[C@@H](c2ccc(F)cc2)C1	none (no result: TPT1 inhibitor)
C=CCN1C(=O)/C(=C/c2ccc(-c3ccc(F)cc3)o2)SC1=S	TPT1 inhibitor 81.1 | TPT1 inh confirm 115.0 | RNase T1 counter 120.0
CS(=O)(=O)Nc1ccc(-c2ccc(/C=C3\SC(N)=NC3=O)o2)cc1	HNF4A DNA FP 42.4, TPT1 inhibitor 44.4 | TPT1 inh confirm 54.2 | RNase T1 counter 68.1
CCC(CC)C(=O)Nc1cc(C)cc(C)c1	none
COc1ccc(NC(=O)[C@@H]2[C@@H]3C(=O)N(C4CCCCC4)C(=O)[C@@H]3C3c4ccccc4C=CN32)cc1 (some centres not stated)	TPT1 inhibitor 42.8 | TPT1 inh confirm 49.8 | RNase T1 counter 53.9
COc1ccc(-c2ccc(-c3noc(-c4cccc(OC)c4)n3)c(OC)n2)cc1	none
Cn1c(=O)n(C)c2cc(/C=C(/C#N)C(=O)NCc3ccco3)ccc21	none
COC(=O)c1ccccc1CSc1nsc(/C=C/N(C)C)c1C#N	HNF4A DNA FP 55, TPT1 inhibitor 92 (not shown: Rpn11 inh) | TPT1 inh confirm 35 | RNase T1 counter 48
COc1cc(/C=C2/SC(=S)N(CC3CCCO3)C2=O)ccc1O (configuration not stated)	HNF4A DNA FP 40.6, TPT1 inhibitor 39.3 (not shown: Rpn11 inh) | TPT1 inh confirm 40.8 | RNase T1 counter 51.4
O=C(O)CNC(=O)CC1S/C(=N/N=C2/NC(=O)CS2)NC1=O (configuration not stated)	TPT1 inhibitor 25.5 | TPT1 inh confirm 33.0 | RNase T1 counter 45.6
CCn1cc(C(=O)N2CCCC2)c(=O)c2cc(S(=O)(=O)N3CCOCC3)ccc21	none
COc1cccc(NC(=O)c2ccccc2)c1	none
O=C(NCCCC(=O)N1CCCCC1)c1ccc(Cl)cc1	none (no result: TPT1 inhibitor)
O=C1c2ccccc2-c2cccc(NS(=O)(=O)c3ccc(C(F)(F)F)cc3)c21	TPT1 inhibitor 42 (not shown: Rpn11 inh) | TPT1 inh confirm 47 | RNase T1 counter 55
Cc1nc2c(OCc3cc(Cl)cc(Cl)c3)cccn2c1N(C)C(=O)CCC1CCCC1	none (no result: TPT1 inhibitor)
O=C1N/C(=C/c2cccs2)C(=O)N1Cc1ccc(Br)cc1	none
C=CCn1c(=O)c2c(nc3n2CC(C)CN3Cc2ccccc2)n(C)c1=O (configuration not stated)	none
COC(=O)c1cccnc1SCc1ccccc1	none
N#CC1(NC(=O)COc2ccc(C(N)=O)cc2)CCCC1	none (no result: TPT1 inhibitor)
CN(C)c1ccc(CNC(=O)C2(C)Cc3c(-c4cccc(C(F)(F)F)c4)ccnc3O2)cc1 (configuration not stated)	none (no result: TPT1 inhibitor)
O=C(Nc1ccc2nn(-c3ccccc3)nc2c1)c1ccc2c(c1)OCCO2	none
COCCN=C1Sc2nc3cc4c(cc3cc2CN1CC1CCCO1)OCO4 (configuration not stated)	none
O=C(NNC(=O)C1CC1)c1cc(Br)c(Br)s1	none (no result: TPT1 inhibitor)
O=C(O)C(=O)/C(=C\c1cccc(Cl)c1)c1ccc2ccccc2n1	TPT1 inhibitor 30.4 | TPT1 inh confirm 42.0 | RNase T1 counter 57.9
CC(C)(C)C1CCC(=NNC(=O)C2COc3ccccc3O2)CC1 (configuration not stated)	none (no result: TPT1 inhibitor)
COc1ccc(NC(=O)CSc2nnc(C)c3ccccc23)cc1	none
CCN1C(=O)/C(=C\C=C2/C=CC=CN2CC)SC1=S	HNF4A DNA FP 136, TPT1 inhibitor 27 (not shown: Rpn11 inh) | TPT1 inh confirm 36 | RNase T1 counter 55
COc1ccc(-c2ccc(-c3noc(-c4cccs4)n3)c(OC)n2)cc1	TPT1 inhibitor 26.1 (not shown: Rpn11 inh) | TPT1 inh confirm 28.3 | RNase T1 counter 38.6
Cc1ccc(C(=O)OC(C)CN2CCN(C)CC2)cc1 (configuration not stated)	none
O=C1C=CC(O)C2(CO)OC12 (configuration not stated)	none (no result: TPT1 inhibitor)

Bioassay records (PubChem BioAssay)
